# According to article PMC5540273 (PLoS ONE, 2017):
# Assays:
# Settings in all cases: concentration: 1 μM, replicates: in singlicate; n = 1
# CLK2 = test system: CLK2
# CLK3 = test system: CLK3
# CLK4 = test system: CLK4
# CSF1R-autoinhibited = test system: CSF1R-autoinhibited
# CSF1R = test system: CSF1R
# CSK = test system: CSK
# CSNK1A1L = test system: CSNK1A1L
# CSNK1A1 = test system: CSNK1A1
# CSNK1D = test system: CSNK1D
# CSNK1E = test system: CSNK1E
# 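Also: KINOMEscan kinase panel screen.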
SMILES,%Inh (CLK2) [%],%Inh (CLK3) [%],%Inh (CLK4) [%],%Inh (CSF1R-autoinhibited) [%],%Inh (CSF1R) [%],%Inh (CSK) [%],%Inh (CSNK1A1L) [%],%Inh (CSNK1A1) [%],%Inh (CSNK1D) [%],%Inh (CSNK1E) [%]
CC(=O)Nc1nc2cnc(Nc3cc(NC(=O)c4cccc(C5(C#N)CC5)c4Cl)ccc3C)nc2s1,0,0,10,15,99.4,41,23,0,0,0
COC(=O)Nc1nc2ccc(Oc3ccc(NC(=O)Nc4cc(C(F)(F)F)ccc4F)cc3)cc2n1C.Cl [GW692089],0,0,0,0,86,0,0,0,0,0
Cl.Cl.NCC(C(=O)Nc1cc(Br)c(-c2ccnc3[nH]ccc23)s1)c1ccccc1 (stereo not drawn) [GSK1269851],100,39,61,0,28,0,19,0,35,28
Nc1ncc(-c2cccnc2)c2scc(-c3ccc4c(c3)CCN4C(=O)Cc3ccccc3)c12 [GSK683281],0,19,18,5,99.2,23,21,4,13,35
Cc1cccc(NC(=O)Nc2ccc(Oc3ncnc4ccn(C)c34)cc2)c1,0,0,8,48,99.9,0,0,0,0,11
O=C(Nc1cccc(Oc2ccc3nc(NC(=O)C4CC4)cn3n2)c1)c1ccccc1C(F)(F)F,73,32,0,88,100,11,0,24,0,20
COC(=O)Nc1nc2cc(Oc3ccc(NC(=O)Nc4cc(C(F)(F)F)ccc4F)cn3)ccc2[nH]1.Cl.Cl [GW681170],8,0,61,0,67,0,0,0,6,0
Cc1ccc(F)c(C(=O)Nc2cccc(-c3nn4ccccc4c3-c3ccnc(Nc4cccc(F)c4)n3)c2)c1F [GSK361061],0,0,14,0,98.8,39,21,41,35,54
Cc1occc1-c1ncc(OC[C@@H](N)Cc2c[nH]c3ccccc23)cc1-c1ccc2[nH]nc(C)c2c1.O=C(O)C(F)(F)F [GSK682037],63,25,9,0,1,0,97.3,97,97.8,99.9
O=C(Nc1cccc(-c2nn3ccccc3c2-c2ccnc(Nc3cccc(C(F)(F)F)c3)n2)c1)c1c(F)cccc1F [GSK292658],0,0,8,0,89,31,5,16,2,46
Nc1n[nH]c2cnc(-c3ccccc3)cc12 [SB-642124],73,20,64,0,17,0,8,0,12,16
CNC(=O)c1ccccc1Nc1nc(Nc2ccc(N3CCOCC3)cc2)ncc1Cl.Cl [GSK1576028],97.1,90,98.8,89,97.5,85,68,30,36,13
CN(C)Cc1ccc(-c2ccc3c(Nc4ccc(Oc5ccccn5)cc4)ccnc3c2)o1 [GW567148],0,12,0,11,38,82,9,0,0,23
Cc1ccc(C)c(NC(=O)NC2CCN(c3ccnc(Nc4ccc(F)cc4)n3)C2)c1 (stereo not drawn) [GSK1379720],0,0,0,25,0,0,0,0,6,11
Cl.NC(=O)c1cccc(Nc2nccc(Nc3ccc(Oc4c(Cl)cccc4Cl)c(Cl)c3)n2)c1 [GW659009],0,0,34,0,10,0,0,13,0,0
C[C@@H](Oc1cc(-n2cnc3cc(-c4ccnc(NCCS(C)(=O)=O)c4)ccc32)sc1C(N)=O)c1ccccc1Cl [GSK907232],4,32,47,1,38,0,22,0,0,17
O=C(Nc1cccc(-c2nn3ccccc3c2-c2ccnc(Nc3cccc(F)c3)n2)c1)c1c(F)ccc(F)c1Cl [GSK357952],0,0,11,0,93.3,20,7,2,0,40
CN1CCN(Cc2cccc(-c3ccc4c(Nc5ccc(Oc6ccccc6)cc5)ccnc4c3)c2)CC1 [GW578342],6,0,0,43,5,76,0,0,0,2
Cl.c1ccc(-c2ccc3c(Nc4ccc5[nH]ncc5c4)ccnc3c2)nc1 [GW440137],67,12,21,0,27,0,0,0,27,41
Cn1cc(-c2ccc3c(c2)CCN3C(=O)Cc2cccc(F)c2)c2c(N)ncnc21 [GSK2603358],0,0,39,26,94.7,14,5,0,20,77
O=c1[nH]cc(-c2ccc(N3CCOCC3)cc2)c2sc(-c3cn[nH]c3)cc12 [GSK2276055],76,37,89,0,33,7,44,73,84,94.4

SMILES,%Inh (CLK2) [%],%Inh (CLK3) [%],%Inh (CLK4) [%],%Inh (CSF1R-autoinhibited) [%],%Inh (CSF1R) [%],%Inh (CSK) [%],%Inh (CSNK1A1L) [%],%Inh (CSNK1A1) [%],%Inh (CSNK1D) [%],%Inh (CSNK1E) [%]
Oc1cc(Nc2ccnc3cc(I)ccc23)ccc1F [GW552771],51,0,9,23,23,0,16,0,20,16
Nc1ncc(-c2ccc3nccc(-c4ccncc4)c3c2)cc1S(=O)(=O)N1CCOCC1 [GSK1627798],72,55,54,0,3,0,7,3,37,42
O=C(Nc1cccc(-c2nn3ncccc3c2-c2ccnc(Nc3ccccc3)n2)c1)c1c(F)cccc1F [GSK198271],0,25,8,17,99.7,97.5,2,0,20,85
COc1cc(Nc2nccc(-c3c(-c4cccc(NC(=O)c5c(F)cccc5F)c4)nn4ncccc34)n2)cc(OC)c1OC [GSK327238],0,0,2,55,100,98.1,7,0,23,94.7
c1ccc(Oc2ccc(Nc3ccnc4cc(-c5ccc(CNCCN6CCOCC6)o5)ccc34)cc2)nc1 [GW567145],0,0,0,40,68,77,0,0,0,0
O=C(Nc1n[nH]c2cc(-c3ccoc3)ccc12)C1CC1 [SB-738481],73,13,9,0,2,0,5,0,2,0
O=C(NC1CCN(c2ccnc(Nc3ccc(F)cc3)n2)C1)c1cc2ccccc2s1 (stereo not drawn) [GSK1379716],0,14,30,3,2,0,11,0,0,28
NCCCC(NC(=O)c1cc(Br)c(-c2ccnc3[nH]ccc23)s1)c1ccccc1.O=C(O)C(F)(F)F.O=C(O)C(F)(F)F (stereo not drawn) [GSK1287544],61,33,45,0,2,0,59,90,82,84
COc1ccc(-c2coc3ccc(-c4nnc(SCc5ccc(OC)c(C(F)(F)F)c5)o4)cc23)cc1,1,0,18,7,0,16,0,0,0,0
CCS(=O)(=O)c1ccc(OC)c(Nc2nccc(-c3c(-c4cccc(NC(=O)c5c(F)cccc5F)c4)nn4ncccc34)n2)c1 [GSK326180],0,9,21,0,24,17,0,0,7,35
CN(C)S(=O)(=O)c1cc(-c2ccc3nccc(-c4cccc(S(N)(=O)=O)c4)c3c2)cnc1N [GSK1669921],86,21,54,0,7,0,14,49,0,33
COc1cccc(-c2ccc3c(NC(=O)C4CC4)n[nH]c3n2)c1 [SB-710903],100,0,20,54,10,0,12,0,18,16
CN1CCN(CCCNc2nccc(-c3c(-c4ccc(F)cc4)nn4cc(C(F)(F)F)ccc34)n2)CC1 [GW621581],15,0,22,0,0,0,12,83,90.6,92.9
Cc1ccc(S(=O)(=O)Nc2ccc(Nc3nccc(Nc4cccc5[nH]ncc45)n3)cc2)cc1 [GSK581271],0,13,87,0,22,0,5,0,46,36
Cc1ccc(C(=O)Nc2ccc(Nc3ccnc4cc(-c5nccs5)ccc34)cc2O)cc1.Cl [GW494702],0,0,0,44,20,30,14,0,97.1,8
COc1cccc(NC(=O)NC2CCN(c3ccnc(Nc4cc(OC)c(OC)c(OC)c4)n3)C2)c1 (stereo not drawn) [GSK1379763],11,0,0,6,34,15,0,0,0,0
O=C(O)C(F)(F)F.O=C(O)C(F)(F)F.O=c1[nH]ccc2nc(N[C@@H]3CCCNC3)nc(Nc3ccc(S(=O)(=O)N4CCOCC4)cc3)c12 [GSK2177277],98.9,41,79,83,99.9,51,99.7,99.9,98.7,99.9
COc1ccc(CNC(=O)NC2CCN(c3ccnc(Nc4ccc(F)cc4)n3)CC2)cc1 [GSK1379788],0,11,0,19,8,0,9,0,42,63
COc1cc(Nc2nccc(-c3c(-c4cccc(NC(=O)c5c(F)cccc5F)c4)nn4ccccc34)n2)cc(OC)c1OC [GSK323521],0,31,18,0,93,1,15,27,29,43
COc1cccc(C(=O)Nc2cccc(Oc3ccc4nc(NC(=O)C5CC5)cn4n3)c2)c1,16,5,0,94.2,100,17,17,29,1,19
Cl.Cl.NCC(NC(=O)c1cc(-c2ccccc2)c(-c2ccnc3[nH]ccc23)s1)c1ccccc1 (stereo not drawn) [GSK1321561],0,49,19,0,0,0,97.1,95.7,98,99.9

SMILES,%Inh (CLK2) [%],%Inh (CLK3) [%],%Inh (CLK4) [%],%Inh (CSF1R-autoinhibited) [%],%Inh (CSF1R) [%],%Inh (CSK) [%],%Inh (CSNK1A1L) [%],%Inh (CSNK1A1) [%],%Inh (CSNK1D) [%],%Inh (CSNK1E) [%]
COc1cc(Nc2nccc(N3CCC(NC(=O)c4cc5ccccc5s4)C3)n2)cc(OC)c1OC (stereo not drawn) [GSK1379760],0,0,13,23,18,0,0,41,10,0
COc1ccc(Nc2nccc(NCCNC(=O)c3cc4ccccc4s3)n2)cc1 [GSK1379896],0,0,0,0,0,0,0,0,8,16
Cl.c1ccc(-c2ccc3c(Nc4ccc5[nH]ccc5c4)ccnc3c2)nc1 [GW440138],0,8,19,36,75,0,0,0,13,27
C[C@@H]1CC[C@@H](C(=O)Nc2ccccc2)CN1c1cc(-c2ccc3c(N)n[nH]c3c2)nc(N)n1 [GSK2286062],13,0,16,10,0,0,6,0,20,0
c1ccc(-c2n[nH]cc2Nc2ccnc3ccccc23)nc1 [GW694077],94.3,25,96.5,29,7,0,20,40,55,63
COc1cccc(C2=C(Nc3ccc(Cl)c(C(=O)O)c3)C(=O)NC2=O)c1 [SB-390769],6,0,17,13,0,0,5,0,8,13
CC(=O)N1CCN(c2ccc(Nc3nccc(-c4sc(C(C)C)nc4-c4cccc(NS(=O)(=O)c5cccc(Cl)c5)c4)n3)cn2)CC1 [GSK1660437],0,0,17,0,36,95.4,0,23,0,0
Clc1ccc(-c2nn3ncccc3c2-c2ccnc(Nc3ccc4c(c3)OCCO4)n2)cc1 [GW829116],0,0,0,0,87,0,17,77,94,98.6
CCCCc1nn2ncccc2c1-c1ccnc(Nc2ccc(N3CCN(C)CC3)cc2)n1 [GW684941],3,0,0,73,99.9,7,46,93.1,90.9,99.4
FC(F)(F)c1ccc(/C=C/c2cncnc2Nc2ccc3[nH]c(Cc4ccccc4)nc3c2)cc1 [GW709199],0,11,0,0,4,0,36,33,3,28
CCn1c(-c2nonc2N)nc2c(C#CC(C)(C)O)ncc(OCCCCN)c21.O=C(O)C(F)(F)F.O=C(O)C(F)(F)F [GSK507274],69,11,43,0,21,0,18,19,29,38
COc1cc(Nc2nccc(N3CCC(NC(=O)Nc4cccc(C(C)=O)c4)C3)n2)cc(OC)c1OC (stereo not drawn) [GSK1379753],0,11,0,0,31,0,0,0,3,18
Cl.Cl.NCC(NCc1ccc(-c2ccnc3[nH]ccc23)s1)c1ccccc1 (stereo not drawn) [GSK1321565],43,45,88,19,50,0,16,10,26,64
COc1cc(Nc2ncc3c(C)nc(-c4cc5ccccc5[nH]4)n3n2)cc(OC)c1OC [GW869516],75,36,43,0,0,13,0,30,0,15
COc1ccc(Nc2nccc(N3CCC(NC(=O)Nc4cccc(OC)c4)C3)n2)cc1 (stereo not drawn) [GSK1379742],0,39,9,0,0,0,19,0,1,34
CC(C)(C)c1ccc2nccc(Nc3cccc(O)c3)c2c1 [GW856795],0,0,0,54,12,0,0,26,0,0
Cn1cc(-c2[nH]c3cc(NC(=O)[C@H](N)C4CCCCC4)cc4c3c2C=NNC4=O)cn1,16,13,55,49,100,71,3,24,14,11
CN(c1ccc(NC(=O)Nc2cc(C(F)(F)F)ccc2F)cc1)c1ccnc(Nc2ccc(S(N)(=O)=O)cc2)n1 [GW809893],13,0,16,0,25,9,9,15,0,1
c1ccc(-c2cnc3nccnn23)cc1 [AH20685],0,0,11,14,0,0,0,0,11,0
O=C(Nc1ccccc1F)NC1CCN(c2ccnc(Nc3ccc(F)cc3)n2)CC1 [GSK1379800],0,0,0,46,5,0,27,0,54,60
Cn1cc(-c2ccc3c(c2)CCN3C(=O)Cc2cccc(Cl)c2)c2c(N)ncnc21 [GSK2606590],0,13,14,5,97.6,6,13,20,16,63
